# Experimental data published in PubChem BioAssay (NCI).
# The panel holds about 83,000 compounds, 20% with a hit somewhere; the sample as a whole holds those more often.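 Plates (96-well) were seeded with cells, treated with compound at one concentration, and incubated for 48 hours before percent growth was determined.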 Values without a mark were called inactive. Calls of active or inactive are those of the source. The calls were made as follows: active = growth percent below 10; inactive = the rest.
# Tests used:
# Experiment in all cases: NCI-60 one-dose screen, 48 h (100 = growth as untreated, 0 = no growth, -100 = all killed)
# Conditions in all cases: 10 µM
# RPMI-8226 leukemia = test system: RPMI-8226 leukemia
# OVCAR-8 ovarian = test system: OVCAR-8 ovarian
# OVCAR-5 ovarian = test system: OVCAR-5 ovarian
# OVCAR-4 ovarian = test system: OVCAR-4 ovarian
# SK-OV-3 ovarian = test system: SK-OV-3 ovarian
# OVCAR-3 ovarian = test system: OVCAR-3 ovarian
# HS 578T breast = test system: HS 578T breast
# T-47D breast = test system: T-47D breast
# BT-549 breast = test system: BT-549 breast
# MDA-MB-435 melanoma = test system: MDA-MB-435 melanoma
# SW-620 colon = test system: SW-620 colon
# MCF7 breast = test system: MCF7 breast
# HCT-116 colon = test system: HCT-116 colon
# HCC-2998 colon = test system: HCC-2998 colon
# KM12 colon = test system: KM12 colon
# IGROV1 ovarian = test system: IGROV1 ovarian
# NCI/ADR-RES ovarian = test system: NCI/ADR-RES ovarian
SMILES,growth (RPMI-8226 leukemia),growth (OVCAR-8 ovarian),growth (OVCAR-5 ovarian),growth (OVCAR-4 ovarian),growth (SK-OV-3 ovarian),growth (OVCAR-3 ovarian),growth (HS 578T breast),growth (T-47D breast),growth (BT-549 breast),growth (MDA-MB-435 melanoma),growth (SW-620 colon),growth (MCF7 breast),growth (HCT-116 colon),growth (HCC-2998 colon),growth (KM12 colon),growth (IGROV1 ovarian),growth (NCI/ADR-RES ovarian)
Nc1ccc2c(c1)C1(CCC2)NC(=O)NC1=O (stereo unspecified),98.4%,100%,92.8%,106%,109%,110%,103%,96.3%,102%,102%,104%,97.2%,101%,115%,102%,–,–
CNc1ccc(CSc2ccc(C)cc2)cc1,20.8%,91.1%,101%,34%,–,90.6%,95.8%,64.5%,–,85.2%,–,77%,93.6%,94%,62.4%,78.6%,92.1%
CCN(CC)CCNc1ccc(CO)c2oc3cc(Cl)ccc3c(=O)c12,85.7%,59.4%,104%,78.7%,92.9%,91.8%,99%,117%,94.9%,78.4%,71.3%,64.5%,58.6%,88.3%,98.6%,–,74.2%
Cc1cc(N(CCCNc2ccnc3cc(Cl)ccc23)Cc2ccc3c(c2)OCO3)nc(N2CCCCC2)n1,-49.5% (active),-11.2% (active),4.69% (active),-9.93% (active),31.3%,-71.8% (active),-32.4% (active),-37.3% (active),-24% (active),-74.6% (active),-39.4% (active),-14.3% (active),-43.9% (active),-57.6% (active),10.4%,–,7.45% (active)
CCN1Cc2c(/C=C/c3ccccc3)nc3ccc(OC)cc3c2N(c2cccc(Cl)c2)C1,-1.25% (active),89.4%,95.4%,67.5%,77.3%,74.7%,105%,55.1%,95.2%,76.1%,67.4%,78.5%,45.8%,86%,94.2%,–,77.4%
Nc1nc(N=Nc2ccc(O)cc2)cc(=O)[nH]1,106%,97.2%,104%,–,104%,125%,108%,95.7%,95.5%,98.3%,104%,101%,112%,106%,111%,109%,94.6%
NC(=O)CC1(c2ccccc2)CCCCC1,99.1%,107%,111%,103%,103%,103%,115%,97.5%,102%,109%,108%,96.4%,95.6%,102%,101%,–,–
CN(C)CCOc1nc2ccccc2c2c1-c1ccc(Cl)cc1C2=O,-23.4% (active),2.21% (active),18.3%,-6.28% (active),11.5%,-21.4% (active),-13.3% (active),11.9%,52.1%,-41.6% (active),–,-38.7% (active),1.69% (active),-53.6% (active),-45.2% (active),–,-6.87% (active)
CSC1=NCCCC1,106%,106%,112%,105%,108%,110%,116%,107%,108%,108%,114%,97.8%,109%,115%,113%,–,118%
O=C(O)CC(Cl)C(Cl)CC(=O)O (stereo unspecified),99.2%,102%,106%,104%,98.1%,106%,115%,99.6%,97.5%,93.8%,103%,105%,111%,110%,101%,–,102%
ClC(Cl)(Cl)c1nc2nccnc2[nH]1,98.8%,107%,104%,97.3%,102%,118%,99.2%,101%,103%,102%,107%,94.1%,103%,122%,106%,–,109%
COc1ccc(OC)c(/C=C/c2nc(SCc3ccccc3)n(-c3ccc(Cl)cc3)n2)c1,42.5%,83.6%,102%,–,86.2%,17.3%,-2.4% (active),78%,61.8%,-24.9% (active),28.2%,52.9%,20.2%,73.1%,31.1%,43.9%,19.1%
CN1CC[C@@H](c2c(O)cc(O)c3c(=O)cc(-c4ccccc4Cl)oc23)[C@@H](O)C1,-32.3% (active),–,16.4%,-26.7% (active),47.6%,13.6%,12.9%,4.59% (active),-22.8% (active),-91.2% (active),9.83% (active),9.53% (active),8.46% (active),-34% (active),-34% (active),-37.1% (active),12.2%
Nc1ncn(C2OC(CO)C(O)C2O)c(=O)n1 (stereo unspecified),-25.4% (active),–,85.9%,-30.3% (active),12.3%,-13.7% (active),3.64% (active),10.6%,-9.44% (active),3.05% (active),29.3%,11.5%,-32% (active),-1.48% (active),-15.8% (active),-39.8% (active),15.1%
C=C(NC(=O)C(=C)NC(=O)c1csc(C2=NC3c4csc(n4)C4NC(=O)c5csc(n5)C(C(C)(O)C(C)O)NC(=O)C5CSC(=N5)/C(=C/C)NC(=O)C(C(C)O)NC(=O)c5csc(n5)C3(CC2)NC(=O)C(C)NC(=O)C(=C)NC(=O)C(=C)NC(=O)C(C(C)C)NC2C=Cc3c(C(C)O)cc(nc3C2O)C(=O)OC4C)n1)C(N)=O (stereo unspecified),-37.1% (active),–,52.6%,6.53% (active),61.9%,13.4%,22%,-6.42% (active),-35.1% (active),-65.2% (active),-8.45% (active),19.8%,-49.5% (active),-57.2% (active),-88.1% (active),-18.1% (active),77.2%
CCc1ccc2c(c1)N(CCO)C1=C(C(=O)OC1)C2c1ccccc1 (stereo unspecified),101%,–,93.9%,104%,94.9%,111%,125%,95.6%,87.7%,21.6%,97.2%,92.2%,89.3%,–,76.1%,95.8%,78.7%
CN(C)C(=S)N/N=C\C=N/NC(=S)N(C)C,0.534% (active),–,95.2%,-36.5% (active),49.9%,9.87% (active),74.5%,15%,81%,67%,64.1%,12%,0.438% (active),80.4%,81.5%,-59.4% (active),51.3%
Cc1cn(C2CCCCO2)c(=O)nc1NO (stereo unspecified),111%,101%,109%,–,119%,109%,86.8%,105%,107%,97.6%,105%,80.3%,111%,101%,102%,113%,107%
CCOC(=O)C1CCc2c(ccc3ccccc23)N1CCC#N (stereo unspecified),104%,107%,107%,–,–,115%,99.9%,97.5%,96%,35.6%,91.9%,85.9%,96.4%,93.5%,94.9%,93.5%,82%
CC(C)C[C@H](NC(=O)[C@H](Cc1cccc2ccccc12)NS(=O)(=O)c1cccc2cccnc12)B(O)O,-36.7% (active),–,-57.6% (active),–,0.299% (active),-77.1% (active),-18.8% (active),-44.6% (active),-49.8% (active),-52.2% (active),–,9.94% (active),-91.2% (active),-89.2% (active),-73.8% (active),-64.7% (active),14.6%
